Source: PubChem BioAssay AID1619 (SRMLSC, 2009)
About 830 (0.38%) of roughly 220,000 compounds were called active.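 How the source made its calls: active means compound inhibiting the enzyme by more than half at any dose during confirmatory dose-response retesting; inconclusive means strong single-dose inhibitors picked by rank but not retested; inactive means the rest.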 Only a sample is shown. Results with a measured potency or affinity are listed apart.

Molecular target: Leucine aminopeptidase (Plasmodium falciparum (isolate 3D7)) (UniProt Q8IL11)
Experiment: P. falciparum M17LAP inhibitors, primary screen, biochemical, fluorogenic H-Leu-NHMec substrate, 1536-well (AID 1619);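 further: plate controls were full reaction with DMSO carrier for no effect and no enzyme background for full effect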
Conditions: recombinant M17LAP, H-Leu-NHMec fluorogenic kinetic assay; at 30 µM; active compounds read high

Leucine aminopeptidase (Plasmodium falciparum (isolate 3D7)), sequence (Q8IL11 whole entry, looked up): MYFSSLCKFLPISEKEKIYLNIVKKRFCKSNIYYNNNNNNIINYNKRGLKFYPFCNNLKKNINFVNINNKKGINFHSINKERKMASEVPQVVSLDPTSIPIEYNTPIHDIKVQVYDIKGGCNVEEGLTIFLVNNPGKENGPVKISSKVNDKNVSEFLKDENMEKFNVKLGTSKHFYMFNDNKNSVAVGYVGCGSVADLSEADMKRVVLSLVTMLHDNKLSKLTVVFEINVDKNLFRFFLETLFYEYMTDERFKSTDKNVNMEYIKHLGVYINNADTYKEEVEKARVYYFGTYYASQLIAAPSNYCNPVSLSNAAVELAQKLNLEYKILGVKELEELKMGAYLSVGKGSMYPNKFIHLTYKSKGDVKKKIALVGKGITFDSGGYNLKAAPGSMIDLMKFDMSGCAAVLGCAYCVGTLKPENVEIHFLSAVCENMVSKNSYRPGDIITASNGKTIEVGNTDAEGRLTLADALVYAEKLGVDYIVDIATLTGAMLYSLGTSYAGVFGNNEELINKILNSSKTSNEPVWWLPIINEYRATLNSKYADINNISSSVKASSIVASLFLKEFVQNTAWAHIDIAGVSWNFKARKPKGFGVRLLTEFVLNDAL

inhibition, inactive:
CCOc1ccc(NC(=O)CSc2nc3c([nH]c4ccccc43)c(=O)n2C)cc1 1.51%
CC(C)(C)c1cn(-c2ccccc2)c(=S)[nH]1 1.06%
O=c1c(Cc2ccc(F)cc2)c(O)ccn1Cc1ccc(F)cc1 -0.83%
CS(=O)(=O)N1CCC(C(=O)O)CC1 -6.86%
CCOC(=O)c1c(NC(=O)CC2SC(N)=NC2=O)sc2c1CCC(C)C2 (stereo not given) 3.54%
COC(=O)C(NC(=O)C(C)Oc1ccccc1)C(C)C (stereo not given) 1.41%
COc1ccc(C2=NN(c3nc(C(=O)O)cs3)C(O)(C(F)(F)F)C2)c(OC)c1 (stereo not given) 26.5%
CN(C)S(=O)(=O)c1ccc(Cl)c(NC(=O)COC(=O)c2cc(-c3ccccc3)nc3ccccc23)c1 15.3%
C[C@H](NC(=O)OCc1ccccc1)C(=O)NNC(=O)[C@H](Cc1ccccc1)NC(=O)OC(C)(C)C 12.1%
COc1cc(C2/C(=C(\O)c3cc(C)ccc3C)C(=O)C(=O)N2CCN(C)C)ccc1O (stereo not given) -5.88%
Cc1ccc2nc(-c3ccc(NC(=O)CN4CCN(C(=O)c5ccco5)CC4)cc3)sc2c1 4.66%
O=C(CN1C(=O)c2ccccc2C1=O)NCC1CCCO1 (stereo not given) 10.2%
O=C(CN1CCN(Cc2ccccc2)CC1)NCC1COc2ccccc2O1 (stereo not given) 17%
CC1CCCCC1NC(=O)COC(=O)c1ccc(N(C)C)cc1 (stereo not given) -9.99%
CCOC(=O)C1C(=O)NC(N2CCN(CC)CC2)=NC1c1ccccc1 (stereo not given) 2.42%
COc1ccc(-c2noc(CSc3nc(N)c(-c4ccccc4)c(=O)[nH]3)n2)cc1 10.2%
Nc1nc(SCC(=O)Nc2ccccc2)[nH]c(=O)c1-c1ccccc1 8.35%
COc1ccc(Cc2c(O)nc(SC)n(C(C)=O)c2=O)cc1 -1.99%
COc1ccc(-c2noc(CSc3nc(N)c(-c4ccccc4)c(=O)[nH]3)n2)cc1OC -5.97%
COc1ccc(-n2c(SCC(=O)N3CCOCC3)nc(O)c(Cc3ccccc3)c2=O)cc1 20.3%
Nc1nc(SCC(=O)Nc2ccc(Cl)cc2)[nH]c(=O)c1-c1ccccc1 13.7%
O=C(CSc1nc(O)c(Cc2ccccc2)c(=O)[nH]1)Nc1ccccc1 51.3%
COc1ccccc1NC(=O)CSc1nc(O)c(Cc2ccccc2)c(=O)[nH]1 35.1%
CCOCCCNC(=O)CCNC(=O)c1cc(OC)c(OC)c(OC)c1 3.56%
CCN(CC)S(=O)(=O)c1ccc(C(=O)NCCN2C(=O)S/C(=C\c3cccnc3)C2=O)cc1 -4.15%
[N-]=C=C1C(=S)NC(=O)[C@H]([n+]2ccccc2)[C@H]1c1ccc(Cl)cc1 6.14%
COc1cc(NC(=O)c2ccccc2Cl)c(OC)cc1NC(=O)CN1CCCCC1 13.6%
CC(=O)Nc1ccc(C(=O)CSc2nnnn2C2CCCC2)cc1 11.4%
O=C(Cc1ccccc1)NCC(=O)OC(c1ccccc1)c1ccccc1 0.75%
OC(C#CCN1CCCC1)c1ccccc1 (stereo not given) 9.35%
O=S(=O)(c1ccccc1)n1ccc2cccnc21 7.22%
Cc1ccc(S(=O)(=O)CCC(=O)NCc2ccccc2Cl)cc1 22.9%
Cc1ccc(C)c2nc3sc(C(=O)N4CCCc5ccccc54)c(N)c3cc12 8.65%
O=C1C2C(c3ccccc3)C=CC(c3ccccc3)C2C(=O)N1C1CCCCC1 (stereo not given) 4.34%
COc1cccc(NC(=O)CSc2ncnc3c2oc2ccccc23)c1 2.46%
COCCn1c(SCC(=O)Nc2cccc(OC)c2)nc2c(oc3ccccc32)c1=O -1.96%
CCN(C(=O)CSc1ncccc1C(=O)Oc1cccc([N+](=O)[O-])c1)c1cccc(C)c1 -2.44%
CCOC(=O)c1cccnc1SCC(=O)Nc1ccc(C)cc1 3.41%
CCC(Sc1ncccc1C(=O)Oc1cccc([N+](=O)[O-])c1)C(=O)Nc1ccccc1OC (stereo not given) 46.5%
CSc1cccc(NC(=O)CSc2ncccc2C(=O)Oc2cccc([N+](=O)[O-])c2)c1 53%
O=C(N1CCCCC1)N1CCCN(C(=O)N2CCCCC2)CC1 7.89%
O=C(COc1ccc2ccccc2c1)Nc1ccc(S(=O)(=O)N2CCCCCC2)cc1 -9.55%
Cc1ccc(C(=O)Nc2nnc(C)s2)cc1 11.4%
O=C(Nc1nc(=O)c2ccccc2s1)c1ccccc1 6.62%
CC(=O)Cc1nsc(NC(=O)c2ccccc2)n1 9.29%
Cc1ccc(C(=O)Nc2nccs2)cc1 2.76%
CC(C)CCC1(CCNC(=O)c2cccs2)CCOC(C)(C)C1 (stereo not given) 0.32%
Cc1ccc(S(=O)(=O)n2nc(-c3ccco3)nc2N)cc1 -3.51%
O=C(NCCSCc1ccccc1)c1cc(S(=O)(=O)N2CCOCC2)ccc1F 6.12%
CC(C(O)C12CC3CC(CC(C3)C1)C2)N1CCCCC1 (stereo not given) 9.11%
Cc1nn(-c2ccccc2)c(C)c1/C=C/C(=O)OC(C)C(=O)Nc1ncc(Cl)cc1Cl (stereo not given) -12.7%
Cc1cc(=O)n(CNC(=O)c2ccccc2)c(=S)[nH]1 -9.25%
O=C(CSc1nc2ccccc2[nH]1)Nc1ccc2c(c1)CCC2 1.81%
CC(C)Cc1c(O)nc(SCC(=O)Nc2ccc3c(c2)CCC3)[nH]c1=O 54.1%
O=C(CSc1nccc(=O)[nH]1)Nc1ccc2c(c1)OCCO2 -0.7%
CCC(C)c1c(O)nc(SCC(=O)Nc2ccccc2)[nH]c1=O (stereo not given) 25.4%
O=C(CSc1nncs1)Nc1ccc2c(c1)OCCO2 23.5%
Cn1cnnc1SCC(=O)Nc1ccc2c(c1)CCC2 42.8%
Nc1cc(=O)[nH]c(SCC(=O)Nc2ccc3c(c2)CCC3)n1 53.8%
O=C(CSc1nc2ccc(Cl)cc2[nH]1)Nc1ccc2c(c1)CCC2 3.87%
Cc1coc(C)c1C(=O)CC1(O)C(=O)Nc2cc(Cl)cc(Cl)c21 (stereo not given) -6.03%
Cc1ccc(S(=O)(=O)N(C)C)cc1NC(=O)COc1ccc(-c2nnco2)cc1 -1.3%
CC(NS(=O)(=O)c1ccc([N+](=O)[O-])cc1)C(=O)NN (stereo not given) 5.26%
O=C1NC(=S)N/C1=C/c1cccn1-c1ccc([N+](=O)[O-])cc1 -21%
COc1ccc(OC)c(/C=C/C(=O)OCC(=O)Nc2ccc(Cl)c(S(=O)(=O)N(C)C)c2)c1 5.28%
Cc1cc(C)n(C(=O)c2ccc(C)o2)n1 6.21%
Cc1ccc(S(=O)(=O)c2ccc(NN)cc2)cc1 20.8%
Cc1ccc(C2N(c3nccs3)C(=O)C3CCCN32)cc1 (stereo not given) -15.4%
Fc1ccc(COc2ccccc2C(=S)N2CCCC2)cc1 10.6%
CN(C)S(=O)(=O)c1ccc(C(=O)NCc2ccccn2)cc1 -3.48%
Cc1cc2c(cc1C)-c1c(ssc1=Nc1ccc(S(N)(=O)=O)cc1)C(C)(C)N2 -1.4%
CC(=O)NS(=O)(=O)c1ccc(N=c2ssc3c2-c2cc(C)ccc2NC3(C)C)cc1 55%
CC(=O)NS(=O)(=O)c1ccc(NS(=O)(=O)c2ccc(F)cc2)cc1 -13%
Cc1ccc(S(=O)(=O)NC(=O)Nc2cc(C)ccc2F)cc1 -4.66%
Cc1nn(-c2ccc(Cl)c(Cl)c2Cl)c(=O)c2ccccc12 -4.32%
N#CC(C#N)=Cc1ccc(OC(=O)c2ccccn2)cc1 15.9%
COc1cc2c(cc1OC)C1(Nc3c-2c(-c2ccccc2)nn3-c2ccccc2)C(=O)Nc2ccccc21 (stereo not given) 0.95%
O=C(COC(=O)c1cnccn1)Nc1ccc2c(c1)OCO2 13.5%
CCOc1ccc(CCNC(=O)CN(C)S(=O)(=O)c2ccc3c(c2)CCC(=O)N3)cc1OCC -8.18%
COC(=O)CN(Cc1ccccc1)S(=O)(=O)c1ccc(OC)c(OC)c1 -2.5%
O=S(=O)(c1cccs1)N1CCN(c2ncccn2)CC1 -7.79%
COc1ccc(C(=O)Nc2ccccc2N2CCOCC2)cc1[N+](=O)[O-] 7.12%
CCOC(=O)c1c(-c2cccs2)csc1NC(=O)CC(C)C 7.23%
CCOC(=O)c1c(-c2cccs2)csc1NC(C)=O -14.7%
Cc1ccc(OCCCN2C(=O)C(=O)c3cccc(C)c32)cc1 13.8%
COc1ccc(C2NC(=S)N3C(c4ccc(OC)cc4)NC(=S)N23)cc1 (stereo not given) 34.8%
OC1NC(=S)N(c2ccccc2)C1O (stereo not given) 8.92%
COc1cccc(CC(NC(C)=O)C(=O)NC2CCN(c3nnnn3-c3ccccc3)CC2)c1 (stereo not given) 5.55%
CN(CCC#N)CC(=O)Nc1ccc(NC(=O)CN(C)CCC#N)cc1 -4.87%
NC(=O)c1ccc(-c2ccccc2F)cc1 6.07%
O=S1(=O)N=C(Nc2ccc(O)c(CN3CCCCC3)c2)c2ccccc21 18.9%
CCOC(=O)c1c(NC(=O)CSc2nnc(C)s2)sc2c1CCCCC2 -4.03%
COC(=O)c1c(NC(=O)CSc2nnc(C)c(=O)[nH]2)sc(C)c1C 21.5%
Cc1nnc(SCC(=O)Nc2sc3c(c2C(N)=O)CCCC3)[nH]c1=O 49.5%
CCOC(=O)c1c(NC(=O)CSc2nnc(C)c(=O)[nH]2)sc(C)c1C 11.9%
